Measurements from ChEMBL document CHEMBL4513216, “Probing the Open Global Health Chemical Diversity Library for Multistage-Active Starting Points for Next-Generation Antimalarials” (ACS Infect Dis, 2020).
The campaign covered roughly 69,000 compounds. About 8,600 (12%) showed an effect of 50% or more. What follows is part of a selection rich in strong results, with near analogues and random picks from the rest.

Tested on: Plasmodium berghei
Assay: Screen against P. berghei liver stage (PbLuc), transformed with Luciferase, at 10uM
Assay type: functional, HepG2
Conditions: tested at 10 uM

Row | Compound | INHIBITION
1 | CCOC(=O)C1=NOC(Cc2cc(OC)c3c(c2)OCO3)C1 (stereo not given) | 60%
2 | O=C(C1CCOCC1)N1C[C@@H]2[C@@H](C1)OCC(=O)N2CC1CC1 | 7.96%
3 | Cc1ncc(C(=O)N2CCCC(n3nc(C)nc3C)C2)c(C(C)C)n1 (stereo not given) | -3.15%
4 | CC(NC(=O)Cc1ccccc1F)C(=O)N1CCS(=O)(=O)CC1 (stereo not given) | 49.4%
5 | Cc1ccccc1CN1CCN(C(=O)c2cnc(C3CC3)[nH]c2=O)CC1 | 27.5%
6 | CCOCC1CN(c2ccc(C)nn2)Cc2cnn(CC)c21 (stereo not given) | 48.4%
7 | O=C(Nc1cccc(CNCc2csc(Br)c2)c1)C1CC1 | 70.7%
8 | CCCc1noc(C2CC(=O)N(C(C)(C)C)C2)n1 (stereo not given) | 31.9%
9 | C[C@]1(O)CN(Cc2ccc(C(=O)O)cc2)CC[C@@H]1Oc1cccc(F)c1 | 15.9%
10 | CN(C)c1nc2c(c(N(C)Cc3n[nH]c4c3CCCC4)n1)CCNCC2 | 70.2%
11 | COc1ncccc1C(=O)NC1CCOc2ccccc21 (stereo not given) | 33.3%
12 | Cc1cnn(CC2CCCN2Cc2coc(-c3ccccc3)n2)c1 (stereo not given) | -14.2%
13 | CNc1nc2cn(CCc3ccccc3)c(=O)c-2c[nH]1 | -32.1%
14 | CCc1cc(=O)[nH]c(SCc2ccccn2)n1 | -35.5%
15 | COCCN(C)C[C@@H]1CN(C(=O)c2ccc(C)cc2)C[C@@H]1CO | -18.9%
16 | CCCN(C(=O)c1cnccn1)c1nc2c(s1)CCc1c-2cnn1C | 29.2%
17 | O=c1ccc2c(n1Cc1cccnc1)CCN(Cc1ccoc1)CC2 | -110%
18 | c1ccc(-c2ncc3c(n2)C2(CCN(c4ncccn4)C2)COC3)cc1 (stereo not given) | -39.1%
19 | O=C1CC2(CCN(Cc3ncc[nH]3)CC2)CN1Cc1cc(F)cc(F)c1 | -6.05%
20 | CC(C)C(CCO)NC(=O)Nc1ccc(-c2csnn2)cc1 (stereo not given) | -6.39%
21 | CCN1CCC(NC(=O)NCC(O)c2ccc(Cl)c(F)c2)CC1 (stereo not given) | 43.1%
22 | COCc1ccccc1NC(=O)[C@@H]1CCCN1C(=O)c1ccco1 | 39.2%
23 | O=C(NCC1(O)CCSC1)c1ccoc1 (stereo not given) | 86.7%
24 | Cc1cc(-n2cccn2)ccc1CN1CCOCC(CN(C)C)C1 (stereo not given) | 62.2%
25 | CCCNC(=O)C1CCCN(Cc2ccc(-n3cncn3)c(C)c2)C1 (stereo not given) | -14.5%
26 | Cc1cncc(C2CCCN2CC(N)=O)n1 (stereo not given) | 35%
27 | CC(C)c1cc(Br)ccc1NC(=O)NCC(O)CO (stereo not given) | 25.4%
28 | Cc1c(C(=O)N2CCC3(CCCNC3=O)C2)sc2nc[nH]c(=O)c12 (stereo not given) | 12.9%

Row | Compound | INHIBITION
29 | Cn1ncc2c(N3CC(N4CCCCC4)C3)nc(-c3ccncc3)nc21 | 22.6%
30 | CCS(=O)(=O)NCc1cc(Br)c(OC)c(OC)c1 | 51.3%
31 | O=c1cc(N2CCNCC2)cnn1CCc1ccc(F)cc1 | 32.8%
32 | CCS(=O)(=O)NC(CCSC)C(=O)Nc1ccc(F)cc1 (stereo not given) | 38%
33 | Cc1noc(C(C)C)c1C(=O)NCCN1CCOCC1 | -31.8%
34 | CN(CC(=O)NCCc1ccccn1)C(=O)c1cccs1 | 11%
35 | Cc1ccc(CN(C(=O)c2cccc(NC(N)=O)c2)C2CC2)o1 | 17.9%
36 | CCOCC1c2c(ncn2C)CCN1C(=O)c1cscn1 (stereo not given) | 60.2%
37 | Cc1cn2c(n1)CCC(NS(=O)(=O)c1sc(C)nc1C)C2 (stereo not given) | 21.5%
38 | CS(=O)(=O)NC[C@]12COC[C@H]1CN(C(=O)CC1CCCC1)C2 | 14%
39 | COc1cc(C)sc1C(=O)NCCNc1ccccc1 | 43.1%
40 | CCNc1c(NC(=O)C(C)(C)C)c(=O)oc2ccccc12 | -3.83%
41 | c1csc(CN2CCCn3nnc(COCC4CC4)c3C2)n1 | 15.8%
42 | CCOc1ncccc1NC(=O)c1cccs1 | -10.9%
43 | Cc1ncc(-c2ccccn2)c(CCNC(=O)CCC2CCCO2)n1 (stereo not given) | 28.5%
44 | Cc1cccc(OCCC(=O)NCC2CN(C)CCO2)c1C (stereo not given) | -36.85%
45 | CN1CCN(c2ncc3c(c2C(=O)O)CCN(C2CCOC2)C3)CC1 (stereo not given) | 58.5%
46 | NC(=O)C1CCN(Cc2ccc(S(=O)(=O)N3CCCC3)o2)CC1 | 16.5%
47 | CN(CC(=O)NC(Cc1ccsc1)c1cccnc1)Cc1ccccn1 (stereo not given) | 26.1%
48 | O=C([C@H]1COC[C@H]2CN(c3ncc(F)cn3)C[C@H]21)N1CCOCC1 | -0.554%
49 | COc1ncccc1-c1cc(C(N)=O)ccn1 | 52.2%
50 | O=C(NCCCn1nc2ccccn2c1=O)NC(C1CC1)C1CC1 | 16.3%
51 | CN(C)S(=O)(=O)N1C[C@H]2CC[C@@H](C1)N(Cc1ccc(F)c(F)c1)C2 | 0.825%
52 | CCC(NC(=O)c1ccoc1)c1ccccc1OCC(=O)N1CCCC1 (stereo not given) | 29.05%
53 | CCCc1csc(-c2ccc(S(C)(=O)=O)cc2)n1 | -39.1%
54 | CN1CCOC(C(=O)Nc2ccc3c(c2)nc(C2CC2)n3C)C1 (stereo not given) | 60.8%
55 | O=C(Nc1cccnc1)[C@@H]1CCO[C@@H]2CCN(Cc3cccnc3)C[C@@H]21 | 12.7%
